# A selection: hits, their analogues and other compounds. The true share with any hit is near 5.9%.
# VP16 counter: VP16 counterscreen qHTS for inhibitors of ROR gamma transcriptional activity | Drosophila S2 Gal4-VP16 UAS-luciferase, luminescence, 20 h | hit rate 3.5% among 310,000 | AID 2546, 2010 | Potency, µM (highest dose often 53.6 µM), inactives show at the highest dose activity, negative = inhibition, actives largely listed as inhibitors;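 also: Gal4-VP16 expression switched on by copper sulfate through the metallothionein promoter; potency is read from the fitted curve at half-maximal effect; nearly all actives have a fitted effect of over 50% in size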
# RORgamma inh: qHTS for inhibitors of ROR gamma transcriptional activity; AID 2551, 2010; Potency, µM (series often up to 53.6 µM), without a hit: at the highest dose activity change, negative = inhibition, hits mostly inhibitors; hit rate 5.4% among 310,000; Nuclear receptor ROR-gamma (Mus musculus), P51450; Drosophila S2 Gal4-RORgamma UAS-luciferase reporter, 20 h; also: potency is read from the fitted curve at half-maximal effect; nearly all actives have a fitted effect of over 60% in size
#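 Luminescence from a UAS-regulated Photinus luciferase reporter in stably transfected Drosophila Schneider cells is measured; decreased signal marks ROR gamma inhibition. Fusion expression is induced by 700 uM copper sulfate for 20 hr.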
# TrxR1 substrate: qHTS Assay for Substrates of Mammalian Selenoprotein Thioredoxin Reductase 1 (TrxR1): qHTS; hit rate 0.01% among 390,000; purified TrxR1 substrate turnover, NADPH consumption readout; Potency, µM (highest dose often 114 µM), inactives show at the top dose activity change, negative = substrate turnover; Thioredoxin reductase 1, cytoplasmic (Rattus norvegicus), O89049; also: potency is read from the fitted curve at half-maximal effect; nearly all actives have a fitted effect of over 50% in size
# Target sequence (O89049 whole entry, looked up): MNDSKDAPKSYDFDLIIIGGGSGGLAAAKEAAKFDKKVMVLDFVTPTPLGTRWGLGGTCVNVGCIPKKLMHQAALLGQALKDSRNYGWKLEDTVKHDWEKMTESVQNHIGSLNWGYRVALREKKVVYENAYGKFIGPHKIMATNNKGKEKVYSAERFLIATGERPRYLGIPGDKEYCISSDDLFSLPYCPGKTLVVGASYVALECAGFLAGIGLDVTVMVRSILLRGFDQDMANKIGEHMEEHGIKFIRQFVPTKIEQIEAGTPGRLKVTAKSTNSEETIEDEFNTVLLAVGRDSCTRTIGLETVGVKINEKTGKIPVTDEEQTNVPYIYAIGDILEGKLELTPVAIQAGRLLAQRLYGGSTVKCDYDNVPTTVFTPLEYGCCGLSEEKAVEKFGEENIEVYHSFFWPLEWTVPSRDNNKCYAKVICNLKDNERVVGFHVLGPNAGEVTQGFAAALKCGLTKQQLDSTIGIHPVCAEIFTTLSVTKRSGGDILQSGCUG
#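 Rat TrxR1, dispensed at 90 nM, was prereduced with 400 uM NADPH (final) for 5 min at ~22 deg C, then incubated with compound 15 min before 400 uM selenite. A first-read NADPH fluorescence drop versus no-compound background flagged substrates.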
# GALK inhibitor: qHTS Assay for Inhibitors of Human Galactokinase (GALK). Potency, µM (titrated, usually from 57.5 µM), for the others: at the top dose activity change, negative = inhibition, hits mostly inhibitors. Purified GALK, Kinase-Glo residual ATP luminescence. hit rate 0.007% among 270,000. P51570; also: potency is read from the fitted curve at half-maximal effect
#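 GALK at 5 nM final was combined with compound, 35 uM ATP and 100 uM galactose in HEPES pH8.0 with MgCl2 and DTT. The reaction ran one hour at room temperature before luminescent ATP detection.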
# FBPA coupling cs: qHTS Assay for Inhibitors of Fructose-1,6-bisphosphate Aldolase from Giardia Lamblia: Coupling assay counterscreen | coupling enzyme system counterscreen, AmpLite Red fluorescence | activity change, negative = inhibition, % at 58.2 µM, hits read low | hit rate 0.67% among 290,000 | AID 2472, 2010; in the data active = activity change below about -30%
#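 Counterscreen lacking aldolase: glyceraldehyde-3-phosphate coupling-enzyme reagent preincubated 10 min at RT with compound (at 57.5 uM final), then substrate/coupling system with AmpLite Red added; fluorescence read at 525/598 nm after 20 min RT.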
# TrxR1 inh: qHTS Assay for Inhibitors of Mammalian Selenoprotein Thioredoxin Reductase 1 (TrxR1): qHTS | Thioredoxin reductase 1, cytoplasmic (Rattus norvegicus), O89049 | recombinant rTrxR1, NADPH fluorescence consumption, selenite substrate | Potency, µM (series often up to 114 µM), inactives show top-dose activity change, negative = inhibition, actives largely listed as inhibitors | hit rate 1% among 390,000 | AID 588453, 2011; also: potency is read from the fitted curve at half-maximal effect; nearly all actives have a fitted effect of over 65% in size
#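 Rat TrxR1 (90 nM in the dispensed reagent) was pre-reduced with 400 uM NADPH for 5 min at room temperature, then incubated with compound for 15 min. After 400 uM selenite was added, NADPH fluorescence (Ex 340/Em 450 nm) was followed for 8 min.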
# Numbers without * were called inactive; ? = inconclusive; · = not tested or not shown; ! = repeats disagree; [ ] = another dose, or the depositor's remark. Unless noted, calls follow the shape of the dose curve; as a rule, active = well fitted curve in the direction sought with a large enough effect; inconclusive = small, poorly fitted or top-dose-only effect, or another doubt; inactive = no such curve, though single readings can be large; an effect the other way counts as inactive or inconclusive. % is scaled to controls: 0 for no effect and ±100 for the full control effect.
SMILES,VP16 counter,RORgamma inh,TrxR1 substrate,GALK inhibitor,FBPA coupling cs,TrxR1 inh
CCCOc1ccc(C(=O)Nc2cccnc2)cc1,-7.1%,28.4%[1.91 µM],-6.4%[2.29 µM],1.6%,-2.6,14.4%
CC(C)c1ccc(NC(=S)NNC(=O)c2cccnc2)cc1,?,?,-1.0%,5.2%,2.0,2.2%
CC1=C(C(=O)Nc2ccccc2F)C(c2cccs2)C2=C(CCCC2=O)N1 (stereo unspecified),-10.0%,8.2%,1.5%,-2.7%,1.1,5.4%
CNC(=S)NC12CC3CC(CC(C3)C1)C2,7.94µM*,2.51µM*,6.2%[57.1 µM],2.0%,4.4,14.5%[57.1 µM]
Cc1ccc(C(=O)Nc2ncc([N+](=O)[O-])s2)cc1,2µM*,0.891µM*,-20.2%,-1.8%,-29.4,-29.8%
CC(C)[n+]1ccn(C2=C([O-])c3ccccc3C(=O)/C2=N\S(=O)(=O)c2ccccc2)c1,?,-37.6%,-4.2%[57.1 µM],4.8%,-43.5*,-1.4%[57.1 µM]
O=C(NNC(=S)Nc1ccccc1)NNC(=S)Nc1ccccc1,-18.8%[10 µM],-19.5%,0.4%[57.1 µM],-0.5%,1.5,-4.5%[57.1 µM]
O=C1C(Cl)=C(Nc2ccccc2)C(=O)c2ccccc21,12.6µM*,12.6µM*,-10.0%,0.6%,-33.2*,0.631µM*
Cc1ccc(/C=N/Nc2ncc(Cl)cc2Cl)s1,7.08µM*,4.47µM*,-4.0%[57.1 µM],0.7%,-3.1,-22.9%[57.1 µM]
CC(/C=C/c1ccc(Cl)o1)=C\C(=O)O,4.7%,-20.1%,-19.1%,3.6%,3.4,?
CN1CCN(C(=O)c2ccc3c(=O)n(Cc4ccc(Cl)cc4)c(=S)[nH]c3c2)CC1,?,7.08µM*,-2.9%[57.1 µM],-0.1%,-0.5,-29.6%[57.1 µM]
CN(c1cccc(Cl)c1)S(=O)(=O)c1cccc(C(=O)Nc2nc3ccccc3[nH]2)c1,3.55µM*,2.82µM*,5.6%,-1.2%,-2.0,9.8%
COc1ccc(NC(=O)c2ccc(-c3ccc(-c4noc(C)n4)cc3C)cc2)cc1N1CCN(C)CC1,31.6µM*,20µM*,5.0%[57.1 µM],·,-0.8,8.6%[57.1 µM]
Cc1nn(-c2cc(C)c3ccccc3n2)c2c1CCC2,?,2.24µM*,4.3%[0.457 µM],-1.6%,-0.4,13.1%
Cc1ccccc1NC(=S)N(Cc1cccnc1)Cc1ccccc1Cl,-15.5%,2.24µM*,-3.6%[57.1 µM],8.7%,-2.9,20.7%[57.1 µM]
Cc1cccc(-c2nc(CS(=O)CC(=O)NC3CCCC3)c(C)o2)c1 (stereo unspecified),-7.5%,0.6%,8.2%[57.1 µM],2.2%,2.3,?
CC(C)COC(=O)c1cccc2c1-c1ccccc1/C2=N\O,11.2µM*,?,2.5%[57.1 µM],-5.7%,1.2,25.2%[57.1 µM]
Cc1[nH]n(-c2ccccc2)c(=O)c1C(c1ccccc1[N+](=O)[O-])C(C#N)C#N (stereo unspecified),22.0%,?,-3.9%,·,2.7,?
O=[N+]([O-])c1cccc(/C=N/n2c(C3CCCCC3)n[nH]c2=S)c1,4.47µM*,3.98µM*,3.6%,-7.9%,3.1,3.1%
Cc1cc(Br)ccc1NC(=O)c1cc2c(s1)-c1ccccc1SC2,·,·,8.3%,·,·,-14.8%
CCc1nnc(NS(=O)(=O)c2ccc(NC(=O)c3ccc(Cl)cc3)cc2)s1,2.8%,8.5%,0.2%,-2.2%,7.2,24.1%
CC1(C)CC(=O)N(c2cccc(Cl)c2)C(=O)C1,-3.9%,6.3%,7.0%,2.2%,1.6,31.6%
Cc1ccc2c(c1)c(N=NC(N)=S)c(O)n2Cc1ccccc1,2.51µM*,1.58µM*,12.5%[57.1 µM],-4.9%,0.0,9.9%[57.1 µM]
Clc1ccccc1/C=N/NC1=Nc2cccc3cccc1c23,?,0.282µM*,-13.7%,1.3%,-1.8,1.8%
N#C/C(=C\c1ccco1)Sc1nc2ccccc2s1,12.6µM*,-10.1%,-16.6%,-0.3%,-24.1,?
SMILES,VP16 counter,RORgamma inh,TrxR1 substrate,GALK inhibitor,FBPA coupling cs,TrxR1 inh
O=C(CCCN1C(=O)/C(=C/c2ccccc2Cl)SC1=S)NNC(=O)c1ccc(Cl)cc1,?,?,-0.3%,-1.3%,0.9,11.3%
CC1=CC(C)(C)n2c(O)c(N=NC(N)=S)c3cc(C)cc1c32,1.78µM*,0.794µM*,0.8%,-0.8%,0.5,7.2%
COc1cccc(NC(=S)Nc2ccc(F)cc2)c1,?,15.8µM*,-0.8%,0.0%,1.4,-12.0%
COC(=O)CC1=Nc2ccccc2NC(=O)C1,1.0%,-0.1%,-7.1%,-0.9%,2.8,-9.3%
COc1cccc(/C=N/NC(=O)c2cccc(N3CCCC3=O)c2)c1,-2.3%,19.9%,0.8%,-1.2%,2.0,5.5%
C=CCn1c(Sc2ncc([N+](=O)[O-])s2)n[nH]c1=O,3.98µM*,4.47µM*,11.5%[57.1 µM],-0.3%,-7.2,0.316µM*
O=S(=O)(Nc1cccc2ncccc12)c1cccs1,1.3%[0.365 µM],2.24µM*,-9.2%,0.6%,-38.1*,-14.3%
Cn1c(CCc2ccccc2)n[nH]c1=S,-2.9%,12.6µM*,1.7%[57.1 µM],-2.1%,0.0,-22.0%[57.1 µM]
COc1cc(C(=O)ON=C2C3CC4CC(C3)CC2C4)cc(OC)c1OC,?,?,-3.3%,2.0%,3.5,22.9%
N=C1/C(=C\c2coc3ccccc3c2=O)C(=O)N=C2SC(c3ccncc3)=NN12,4.0%,24.9%,17.7%[0.0914 µM],?,5.7,?
Cc1cc(C)n(-c2nc(NCc3cccnc3)c3c4c(sc3n2)COC(C)(C)C4)n1,6.31µM*,3.98µM*,45.4%[57.1 µM],1.0%,0.2,19.5%[57.1 µM]
CC(c1ccccc1)n1cc(C(=O)NCC2CCCO2)nn1 (stereo unspecified),-2.8%,?,8.6%,0.2%,1.7,-8.3%
Cc1ccc(-n2c(N)c(C(=O)N3CCN(C)CC3)sc2=S)cc1,-5.0%,-5.8%,-12.8%,1.5%,-33.9*,-15.8%
O=c1cc(-c2ccc(O)cc2)oc2c(O)c(O)c(O)c(O)c12,-5.0%,-19.1%,-15.0%,·,-66.3*,15.8µM*
